Reference: PubChem BioAssay (EPA / NIEHS)
Records with an inconclusive call do not appear. Active and inactive are the calls of the source. Rule for the calls, unless noted: active = hit-call score of the fitted dose curve at least 0.9, where 1 is the maximum; inactive = score below 0.9.

Experiments:
[1] = UKN2_HCS_IMR90_neural_migration: University of Konstanz (UKN) Leist Lab Neural Crest Cell Migration Assay in human induced IMR90 Pluripotent Stem Cells (UKN2) (AID 2284204); settings: actives raise or lower the signal
Method in brief: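 Stopper-exclusion migration (cMINC), human iPSC-derived neural crest cells; N2-S + EGF/FGF; compound added 24 h post-stopper removal, 24 h exposure. Readout: calcein-AM/Hoechst 30 min, HCS fluorescence imaging; bidirectional fitting, DMSO baseline.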

[2] = UKN4_HCS_LUHMES_neurite_outgrowth: University of Konstanz (UKN) Leist Lab Neurite Outgrowth Assay in human LUHMES cells (UKN4) (AID 2284206); settings: actives raise or lower the signal
Method in brief: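 Read-out: calcein-AM neurite area by high-content fluorescence imaging, with Hoechst H-33342 viability counterstain, after 24 h chemical exposure of day-2 differentiated LUHMES cells. Activity fitted bidirectionally against DMSO baseline.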

[3] = IUF_NPC1b_proliferation_BrdU_72hr: Leibniz Research Institute for Environmental Medicine (IUF) 72-hour Neural Progenitor Cell Bromodeoxyuridine (BrdU) Proliferation Assay (NPC1b) (AID 2284207)
Method in brief: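 Luminescent BrdU ELISA measured DNA synthesis during the last 16 h of a 72 h exposure of primary human neural progenitor spheres grown with EGF and FGF. Signal was fitted relative to DMSO controls.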

[4] = IUF_NPC1a_proliferation_area_72hr: Leibniz Research Institute for Environmental Medicine (IUF) 72-hour Neural Progenitor Cell Proliferation Area Assay (NPC1a) (AID 2284208)
Method in brief: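 Proliferation is scored as sphere area gain in primary human fetal neural progenitors treated for 72 h in EGF/FGF-containing medium. Viability, LDH and BrdU readouts come from the same wells.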

[5] = IUF_NPC1_viability_72hr: Viability Assessment at 72 hours in the Leibniz Research Institute for Environmental Medicine (IUF) Neural Progenitor Cell Proliferation Assay (NPC1) (AID 2284209)
Method in brief: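 Alamar blue fluorescence (RFU) after 72 h exposure, normalized to DMSO baseline. hNPC spheres from GW 16-19 fetal cortex, single sphere per well in growth-factor medium; no compound renewal.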

[6] = CCTE_Mundy_HCI_Cortical_Synap_Neur_Matur_BPCount: CCTE's Synaptogenesis and Neurite Maturation Assay in rat cortical cells for Branch Point Count, Mundy Lab (AID 2284211)
Method in brief: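 In this multiplexed morphology assay, cortical cells from rat receive chemicals at DIV 7 and are fixed at DIV 12, then immunostained and imaged; branch points are counted, with DMSO as baseline.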

[7] = CCTE_Mundy_HCI_Cortical_NOG_NeuriteCount: CCTE's Neurite Outgrowth Assay in rat cortical cells for Neurite Count, Mundy Lab (AID 2284212);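 note: cells fixed about two days after chemical exposure began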
Method in brief: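 Rat cortical primary cells; compound added 2 h post-plating, 1/10 dilution of working solution. Anti-betaIII-tubulin/AF488 ICC; ArrayScan neurite count vs DMSO.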

[8] = CCTE_Mundy_HCI_Cortical_NOG_NeuriteLength: CCTE's Neurite Outgrowth Assay in rat cortical cells for Neurite Length, Mundy Lab (AID 2284213);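 note: neurites imaged about 48 to 50 h after chemical exposure began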
Method in brief: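 First, rat primary cortical cells were plated and, 2 h later, given test chemical as a 1/10 dilution. Finally, βIII-tubulin immunostaining enabled automated imaging of neurite length.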

[9] = CCTE_Mundy_HCI_Cortical_Synap_Neur_Matur_NeuriteLength: CCTE's Synaptogenesis and Neurite Maturation Assay in rat cortical cells for Neurite Length, Mundy Lab (AID 2284214)
Method in brief: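 Read-out: high-content imaging of MAP2-labelled neurites, with synaptophysin and Hoechst co-stain, in rat cortical cultures fixed at DIV 12. Activity fitted in positive direction relative to DMSO baseline.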

[10] = CCTE_Mundy_HCI_Cortical_Synap_Neur_Matur_NeuriteSpotCountPerNeuron: CCTE's Synaptogenesis and Neurite Maturation Assay in rat cortical cells for Neurite Spot Count per Neuron Count, Mundy Lab (AID 2284215)
Method in brief: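 Synapse density is scored as synaptophysin spots along neurites per neuron in fixed rat cortical neurons, measured at DIV 12 after chemical dosing at DIV 7. DMSO is the negative control and activity baseline.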

[11] = CCTE_Mundy_HCI_Cortical_Synap_Neur_Matur_SynapseCount: CCTE's Synaptogenesis and Neurite Maturation Assay in rat cortical cells for Synapse Count, Mundy Lab (AID 2284218)
Method in brief: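 Read-out: synapse number per neuron, automated high-content imaging of fixed cells immunostained for MAP2 and synaptophysin plus Hoechst nuclei. Rat primary cortical cultures, AraC at DIV 5, chemical dosing DIV 7–12. Positive-direction fit relative to DMSO.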

[12] = CCTE_Mundy_HCI_hN2_NOG_NeuriteCount: CCTE's Neurite Outgrowth Assay in human hN2 cells for Neurite Count, Mundy Lab (AID 2284219; active = hit-call score of the fitted dose curve at least 0.9, where 1 is the maximum)
Method in brief: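 In this morphology assay, hNP1-derived neurons received test chemical 2 h post-plating and were fixed two days later in warm paraformaldehyde/sucrose containing Hoechst 33342. Neurites, labelled by rabbit anti-βIII-tubulin (1:800) and Alexa Fluor-488 (1:500), were counted automatically.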

[13] = CCTE_Mundy_HCI_hN2_NOG_NeuriteLength: CCTE's Neurite Outgrowth Assay in human hN2 cells for Neurite Length, Mundy Lab (AID 2284220; active = hit-call score of the fitted dose curve at least 0.9, where 1 is the maximum)
Method in brief: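 Read-out is neurite length from high-content imaging of βIII-tubulin/Alexa Fluor-488-labelled neurons, referenced to DMSO controls.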

[14] = CCTE_Mundy_HCI_hN2_NOG_NeuronCount: CCTE's Neurite Outgrowth Assay in human hN2 cells for Neuron Count, Mundy Lab (AID 2284221; active = hit-call score of the fitted dose curve at least 0.9, where 1 is the maximum)
Method in brief: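 Read-out is the number of betaIII-tubulin-positive neurons imaged by automated high-content analysis, with DMSO as negative control.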

[15] = CCTE_Mundy_HCI_Cortical_Synap_Neur_Matur_NeuriteCount: CCTE's Synaptogenesis and Neurite Maturation Assay in rat cortical cells for Neurite Count, Mundy Lab (AID 2284222)
Method in brief: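 Chemical exposure runs DIV 7–12 in rat cortical cultures, glia suppressed by AraC at DIV 5; measurement is at DIV 12. Imaging-derived neurite counts are fitted against DMSO baseline.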

[16] = UKN4_HCS_LUHMES_cell_viability: Viability Assessment in the University of Konstanz (UKN) Leist Lab Neurite Outgrowth Assay in human LUHMES cells (UKN4) (AID 2284232)
Method in brief: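 Day-2 differentiated LUHMES, 30000 cells/well, dosed ~30 min–2 h post-seeding; 24 h treatment incl. staining; Hoechst H-33342 + calcein-AM at 23.5 h; HCS imaging; DMSO-normalized, bidirectional fit.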

[17] = UKN2_HCS_IMR90_cell_viability: Viability Assessment in the University of Konstanz (UKN) Leist Lab Neural Crest Cell Migration Assay in human induced IMR90 Pluripotent Stem Cells (UKN2) (AID 2284233);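 note: cells exposed to compound for 24 h after a 24 h migration phase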
Method in brief: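 Viability read as calcein-AM fluorescence by high-content imaging, Hoechst co-stain, 30 min. Human iPSC (IMR90) neural crest cells had migrated 24 h into stopper-defined gaps before 24 h chemical exposure. Fitted bidirectionally relative to DMSO.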

[18] = CCTE_Mundy_HCI_hNP1_Casp3_7: CCTE's Caspase-Glo 3/7 Assay in human neuroprogenitor cells for Apoptosis, Mundy Lab (AID 2284240)
Method in brief: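 Luminescent caspase-3/7 readout, 26.5 h post-dose, in human neural progenitor cells from WA09 embryonic stem cells. Cells grew 40–44 h at 37 °C, 5% CO2 before chemical addition. Activity analysed as signal increase over DMSO baseline.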

[19] = CCTE_Mundy_HCI_hNP1_CellTiter: CCTE's Cell Titer-Glo 2 Assay in human neuroprogenitor cells for Viability, Mundy Lab (AID 2284241; active = hit-call score of the fitted dose curve at least 0.9, where 1 is the maximum)
Method in brief: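 Viability read as luminescent ATP content (CellTiter-Glo, 30 min room temperature) twenty-four hours after dosing, relative to DMSO. Cells: WA09-derived hNP1 neuroprogenitors on poly-L-ornithine/laminin, plated 40 to 44 hours before chemical.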

[20] = CCTE_Mundy_HCI_Cortical_Synap_Neur_Matur_NeuronCount: CCTE's Synaptogenesis and Neurite Maturation Assay in rat cortical cells for Neuron Count, Mundy Lab (AID 2284242; active = hit-call score of the fitted dose curve at least 0.9, where 1 is the maximum;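 note: hits reduce neuron count versus DMSO baseline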)
Method in brief: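 Rat cortical cultures; AraC DIV 5; chemical dosing + media change DIV 7 to DIV 12 (288.33 h readout). Fix, Hoechst, anti-MAP2/anti-synaptophysin immunostain; HCI neuron count vs DMSO baseline.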

[21] = IUF_NPC2c_oligodendrocyte_migration_120hr: Leibniz Research Institute for Environmental Medicine (IUF) 120-hour Neural Progenitor Cell Migration Assay for Oligodendrocyte Migration (NPC2c) (AID 2284297);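 note: O4-positive oligodendrocyte migration distance divided by radial glia migration distance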
Method in brief: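 Primary hNPC spheres migrating on extracellular matrix, exposed five days to a 7-point dilution series with solvent control. Oligodendrocyte migration was scored by high-content imaging of O4 immunostaining and expressed relative to radial glia distance.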

[22] = IUF_NPC2a_radial_glia_migration_120hr: Leibniz Research Institute for Environmental Medicine (IUF) 120-hour Neural Progenitor Cell Migration Assay for Radial Glia Migration (NPC2a) (AID 2284298)
Method in brief: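 In this multiplexed test, fetal hNPC spheres migrate radially on poly-D-lysine/laminin in N2 medium (37C, 5% CO2, pH 7.2-7.6) under continuous compound exposure over five days. Migration is scored at 120 h from automated Hoechst nuclear imaging.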

[23] = IUF_NPC2a_radial_glia_migration_72hr: Leibniz Research Institute for Environmental Medicine (IUF) 72-hour Neural Progenitor Cell Migration Assay for Radial Glia Migration (NPC2a) (AID 2284299)
Method in brief: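 Readout: mean of four manual brightfield measurements of radial glia migration distance (um) at 72 h. hNPC spheres (0.3 mm) exposed to 7 compound concentrations plus solvent control on PDL/laminin, 37C, 5% CO2; activity fitted relative to DMSO.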

[24] = IUF_NPC2b_neuronal_migration_120hr: Leibniz Research Institute for Environmental Medicine (IUF) 120-hour Neural Progenitor Cell Migration Assay for Neuron Migration (NPC2b) (AID 2284300)
Method in brief: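 Neurons identified by TUBB3 immunostaining and Hoechst nuclei; migration distance measured automatically on fixed wells at 120 h, normalized to glia migration. Exposure spanned five days of differentiation in N2 medium, seven test concentrations.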

[25] = IUF_NPC3_neuronal_differentiation_120hr: Leibniz Research Institute for Environmental Medicine (IUF) 120-hour Neuronal Differentiation Assay (NPC3) (AID 2284301)
Method in brief: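 hNPC spheres, PDL/laminin, DMEM/F12 3:1 + 1% N2, 37C, 5% CO2; 7 concentrations + solvent control, 5 d exposure, half-change day 3. Fix 120 h; TUBB3/Hoechst ICC, CNN neuron calling; % neurons vs nuclei, DMSO-normalized.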

[26] = IUF_NPC4_neurite_length_120hr: Leibniz Research Institute for Environmental Medicine (IUF) 120-hour Neuronal Morphology Assay for Neurite Length (NPC4) (AID 2284302)
Method in brief: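 hNPC spheres (0.3 mm, fetal brain GW 16-19) on PDL/laminin, DMEM:F12 3:1 + 1% N2, 37C 5% CO2; 7 concs + solvent control, day 0-5, half medium change d3; fix 120 h, TUBB3 ICC, mean neurite length um vs DMSO.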

[27] = IUF_NPC5_oligodendrocyte_differentiation_120hr: Leibniz Research Institute for Environmental Medicine (IUF) 120-hour Oligodendrocyte Differentiation Assay (NPC5) (AID 2284304; active = hit-call score of the fitted dose curve at least 0.9, where 1 is the maximum;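 note: primary human fetal neural progenitor spheres plated to migrate and differentiate; share of O4-positive cells among Hoechst nuclei found by CNN image analysis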)
Method in brief: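 Human primary NPC neurospheres migrating and differentiating on laminin for 120 h under continuous compound exposure (serial dilution, solvent control). Endpoint: percent O4+ oligodendrocytes among Hoechst nuclei, detected by CNN image analysis, with DMSO as negative control.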

[28] = IUF_NPC4_neurite_area_120hr: Leibniz Research Institute for Environmental Medicine (IUF) 120-hour Neuronal Morphology Assay for Neurite Area (NPC4) (AID 2284305; active = hit-call score of the fitted dose curve at least 0.9, where 1 is the maximum)
Method in brief: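 hNPC spheres on PDL/laminin, N2 medium, 37C/5% CO2; dosed day 0, half-medium refresh day 3; fixed 120 h; TUBB3/Hoechst ICC, high-content imaging; neurite area = mean pixels per neuron (nuclei excluded); DMSO baseline, max 0.1%.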

[29] = IUF_NPC2-5_cytotoxicity_72hr: Cytotoxicity Assessment at 72 hours in the Leibniz Research Institute for Environmental Medicine (IUF) Neural Progenitor Cell Migration and Differentiation Assay for Cytotoxicity (NPC2-5) (AID 2284306; active = hit-call score of the fitted dose curve at least 0.9, where 1 is the maximum;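 note: LDH release into supernatant measured by resorufin fluorescence marking membrane damage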)
Method in brief: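 hNPC spheres (0.3 mm), PDL/laminin, DMEM/F12 3:1 + 1% N2; cpd from d0, 7 concs + SC, DMSO max 0.1%; half-medium refresh d3. Readout: supernatant LDH via resorufin fluorescence (RFU), 72 h; gain-of-signal fit.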

[30] = IUF_NPC2-5_cell_number_120hr: Cell Number Assessment at 120 hours in the Leibniz Research Institute for Environmental Medicine (IUF) Neural Progenitor Cell Migration and Differentiation Assay (NPC2-5) (AID 2284308);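 note: count of Hoechst-stained nuclei in migration zone around plated human neural progenitor spheres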
Method in brief: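 Cell number is taken as all Hoechst-positive nuclei detected in the area into which cells migrate out of the sphere, scored at 120 h and referenced to DMSO solvent control, which was kept at no more than 0.1%.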

[31] = IUF_NPC2-5_viability_120hr: Viability Assessment at 120 hours in the Leibniz Research Institute for Environmental Medicine (IUF) Neural Progenitor Cell Migration and Differentiation Assay (NPC2-5) (AID 2284312)
Method in brief: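 Human fetal neural progenitor spheres (0.3 mm) plated on poly-D-lysine/laminin in N2 differentiation medium, exposed 120 h with half-medium refresh at day 3. Viability by alamar blue resazurin fluorescence; 7 concentrations, DMSO max 0.1%.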

[32] = IUF_NPC1_cytotoxicity_72hr: Cytotoxicity Assessment at 72 hours in the Leibniz Research Institute for Environmental Medicine (IUF) Neural Progenitor Cell Proliferation Assay (NPC1) (AID 2284332; active = hit-call score of the fitted dose curve at least 0.9, where 1 is the maximum;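 note: rising LDH signal means more cytotoxicity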)
Method in brief: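 LDH in supernatant, resazurin→resorufin fluorescence (RFU), 72 h exposure, no re-dosing. Cells: primary hNPC spheres, one per well, EGF+FGF medium, 37C/5% CO2, pH 7.2-7.6. Fit: positive direction vs baseline and dynamic range.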

Measured: AC50

Brc1ccc(Oc2ccc(Br)cc2Br)c(Br)c1
active: [2] 21.8 µM | [6] 3.98 µM | [7] 23.6 µM | [8] 25.2 µM | [9] 4.59 µM | [10] 8.25 µM | [11] 8.79 µM | [12] 8.93 µM | [13] 8.87 µM | [14] 4.6 µM | [15] 5.14 µM | [16] 41.5 µM | [20] 7.42 µM | [27] 10.4 µM
inactive: all other assays above
